The subject of assay [1] is Vero E6 infected with SARS-CoV-2. In words: morphology score (similarity to uninfected cells); higher = more like uninfected cells. The following applies: 24 h.
Assay [2] has the same test system. In words: SARS-CoV-2 infection rate relative to infected DMSO; higher = more infection, active = 60 or less. The following applies: 24 h.

With `Cc1c(C)c2c(c(C)c1O)CCC(C)(C)O2` (10 µM), the morphology score in assay [1] is -0.0795. For the same compound, the SARS-CoV-2 infection rate in assay [2] is 116% (inactive).

Regarding `CC(C)(O)C(Cl)(Cl)Cl` [chlorobutanol] (10 µM), the morphology score in assay [1] was determined as 0.123. Further, the SARS-CoV-2 infection rate in assay [2] is 106% (inactive).

In assay [1], `CCCCc1ccc(O)cc1O` [rucinol] (10 µM) had a morphology score of -0.0981. Also, the SARS-CoV-2 infection rate in assay [2] is 99% (inactive).

Take `C=C1/C(=C\C=C2/CCC[C@]3(C)[C@@H]([C@H](C)/C=C/[C@H](C)C(C)(C)O)CC[C@@H]23)C[C@@H](O)C[C@@H]1O` [ercalcitriol] (10 µM): the morphology score in assay [1] came to 0.0324. The SARS-CoV-2 infection rate in assay [2] is 97.5% (inactive).

As to `CC(C)(C)c1nc(-c2cccc(NS(=O)(=O)c3c(F)cccc3F)c2F)c(-c2ccnc(N)n2)s1` [dabrafenib] (10 µM), the morphology score in assay [1] came out at 0.245. Also, the SARS-CoV-2 infection rate in assay [2] was 114% (inactive).

Take `NC(=O)N/N=C/c1ccc(Oc2ccc(F)cc2)cc1` (10 µM): in assay [1], the morphology score is -0.137. For the same compound, the SARS-CoV-2 infection rate in assay [2] is 112% (inactive).

In the case of `O=C(O)CCCc1c[nH]c2ccccc12` [3-indolebutyric-acid] (10 µM), the morphology score in assay [1] came to 0.123. In addition, the SARS-CoV-2 infection rate in assay [2] is 114% (inactive).

In the case of `Cc1nc2sccn2c(=O)c1CCN1CCC(=C(c2ccccc2)c2ccc(F)cc2)CC1` (10 µM), the morphology score in assay [1] came to 0.149. In addition, the SARS-CoV-2 infection rate in assay [2] was 81.5% (inactive).

Compound `CC(C)[C@H](N)C(=O)OCC(CO)OCn1cnc2c(=O)nc(N)[nH]c21` (mixture of isomers) [valganciclovir] (10 µM) showed a morphology score in assay [1] of 0.118. In addition, in assay [2], the SARS-CoV-2 infection rate was 102% (inactive).

`CCC1(C)CC(=O)NC1=O` (stereo not given) [ethosuximide] (10 µM) displayed a morphology score in assay [1] of 0.0477. Besides, the SARS-CoV-2 infection rate in assay [2] was 104% (inactive).

In assay [1], `C[C@]1(O)C[C@@H](c2nc(-c3ccc4ccc(-c5ccccc5)nc4c3)c3c(N)nccn32)C1` [linsitinib] (10 µM) had a morphology score of 0.275. Further, the SARS-CoV-2 infection rate in assay [2] was 88.5% (inactive).

Regarding `COc1ccc(C(=O)Nc2sc3c(c2C(N)=O)CCCC3)cc1OC` (10 µM), in assay [1], the morphology score is -0.0466. In assay [2], the SARS-CoV-2 infection rate is 96.5% (inactive).

The compound `CC(C)C[C@H](NC(=O)[C@@H](COC(C)(C)C)NC(=O)[C@H](Cc1ccc(O)cc1)NC(=O)[C@H](CO)NC(=O)[C@H](Cc1c[nH]c2ccccc12)NC(=O)[C@H](Cc1cnc[nH]1)NC(=O)[C@@H]1CCC(=O)N1)C(=O)N[C@@H](CCCNC(=N)N)C(=O)N1CCC[C@H]1C(=O)NNC(N)=O` [goserelin-acetate] (10 µM) registered a morphology score in assay [1] of 0.0827. For the same compound, in assay [2], the SARS-CoV-2 infection rate is 109% (inactive).

The compound `COc1ccc(-c2cc(=O)c3c(O)cc(O[C@@H]4O[C@H](CO[C@@H]5O[C@@H](C)[C@H](O)[C@@H](O)[C@H]5O)[C@@H](O)[C@H](O)[C@H]4O)cc3o2)cc1O` [diosmin] (10 µM) returned a morphology score in assay [1] of -0.119. Moreover, the SARS-CoV-2 infection rate in assay [2] is 106% (inactive).

`Cc1ccccc1-c1cc(N2CCN(C)CC2)ncc1N(C)C(=O)C(C)(C)c1cc(C(F)(F)F)cc(C(F)(F)F)c1` [netupitant] (10 µM): the morphology score in assay [1] is 0.112. Moreover, the SARS-CoV-2 infection rate in assay [2] is 94% (inactive).

In assay [1], `O=C(O)c1cc(=O)c2ccccc2o1` [chromocarb] (10 µM) yielded a morphology score of -0.133. Further, the SARS-CoV-2 infection rate in assay [2] is 106% (inactive).

With `CC[C@@]1(O)C(=O)OCc2c1cc1n(c2=O)Cc2cc3cc(O)ccc3nc2-1` [10-hydroxycamptothecin] (10 µM), the morphology score in assay [1] is -0.13. For the same compound, the SARS-CoV-2 infection rate in assay [2] is 103% (inactive).

For `NC(=O)c1nc(Nc2ccccc2)sc1NC(=O)C1CCCCC1` (0.833333 µM), the morphology score in assay [1] is 0.0658. Also, in assay [2], the SARS-CoV-2 infection rate is 100% (inactive).

For `OCc1cc(C(O)CNCCCCCCOCCCCc2ccccc2)ccc1O` (stereo not given) [salmeterol] (10 µM), in assay [1], the morphology score is 0.465. In addition, the SARS-CoV-2 infection rate in assay [2] is 54.5% (active).

On to `Cc1ccc(=O)n(-c2ccccc2)c1` [pirfenidone] (10 µM), for which the morphology score in assay [1] amounted to 0.289. Further, the SARS-CoV-2 infection rate in assay [2] is 83% (inactive).

For `CC(=O)O[C@]1(C(C)=O)CC[C@H]2[C@@H]3C[C@H](C)C4=CC(=O)CC[C@]4(C)[C@H]3CC[C@@]21C` [medroxyprogesterone-acetate] (10 µM), in assay [1], the morphology score turned out to be 0.153. In addition, the SARS-CoV-2 infection rate in assay [2] is 105% (inactive).

With `O=C(O)CCn1c2c(c3ccccc31)C[C@H](NS(=O)(=O)c1ccc(F)cc1)CC2` [ramatroban] (10 µM), the morphology score in assay [1] is -0.0055. In addition, the SARS-CoV-2 infection rate in assay [2] is 102% (inactive).

As for `CCOc1cc2ncc(C#N)c(Nc3ccc(OCc4ccccn4)c(Cl)c3)c2cc1NC(=O)/C=C/CN(C)C` [neratinib] (10 µM), the morphology score in assay [1] was -0.265. Besides, the SARS-CoV-2 infection rate in assay [2] was 102% (inactive).

Compound `O=C1CC[C@@]2(O)[C@H]3Cc4ccc(O)c5c4[C@@]2(CCN3CC2CC2)[C@H]1O5` (10 µM) had a morphology score in assay [1] of -0.0472. For the same compound, the SARS-CoV-2 infection rate in assay [2] is 106% (inactive).

Consider `CC(=O)NC1N=C(c2ccccc2)c2ccccc2NC1=O` (stereo not given) (10 µM), for which the morphology score in assay [1] was 0.189. Besides, in assay [2], the SARS-CoV-2 infection rate is 105% (inactive).

Compound `CS(=O)(=O)c1ccc([C@@H](O)[C@@H](CO)NC(=O)C(Cl)Cl)cc1` [thiamphenicol] (10 µM) came in with a morphology score in assay [1] of -0.172. Further, the SARS-CoV-2 infection rate in assay [2] was 118% (inactive).

Regarding `Oc1cc2c(cc1O)[C@H]1c3ccccc3CN[C@@H]1CC2` (racemic) [dihydrexidine] (10 µM), the morphology score in assay [1] is -0.0209. For the same compound, the SARS-CoV-2 infection rate in assay [2] is 101% (inactive).

Compound `CC1(C)Oc2ccc(C#N)cc2[C@@H](N2CCCC2=O)[C@@H]1O` [levcromakalim] (10 µM) came in with a morphology score in assay [1] of 0.221. Moreover, the SARS-CoV-2 infection rate in assay [2] is 97% (inactive).

In assay [1], `c1ccc(-c2ccc(C(c3ccccc3)n3ccnc3)cc2)cc1` (stereo not given) [bifonazole] (10 µM) displayed a morphology score of 0.407. The SARS-CoV-2 infection rate in assay [2] is 79% (inactive).

`CCC(=O)O[C@H](CC(=O)O)C[N+](C)(C)C` [levocarnitine-propionate] (10 µM) registered a morphology score in assay [1] of -0.0873. The SARS-CoV-2 infection rate in assay [2] was 104% (inactive).

The values above are taken from the supplement of paper PMC13380429.
